The text below walks through data of the supplement of paper PMC9262897, “Low-cost anti-mycobacterial drug discovery using engineered E. coli” (Nature Communications, 2022).

Structures can show the parent of a compound that is named as a salt. ± gives the standard deviation of the averaged measurements.

The test system of one experiment is E. coli TESEC Mtb DapB. The experiment can be described thus: growth (OD600 after 10 h); higher = more growth (less inhibition). The settings on record: arabinose induction (level): High; compound 0.1 mM; raw OD600 reference: median of DMSO wells […], cell-free background 0.041. As for the experimental part:
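TESEC E. coli strains in which the native enzyme is deleted and replaced by arabinose-inducible Mtb Asd, DapB, CysH or TrpD, each grown in its selective medium. Strains were screened against the Prestwick library at 0.1 mM and 1% DMSO in 384-well format at low and high arabinose induction. Growth is read as OD600 after 10 h in triplicate.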
As for `NCCCCCC(=O)O` [Aminocaproic acid], the growth worked out at 0.206 ± 0.02.

`CC(C(=O)O)c1ccc2c(c1)[nH]c1ccc(Cl)cc12` (stereo not given) [Carprofen]: the growth was found to be 0.201 ± 0.0073.

In turn, `CNCCC=C1c2ccccc2CCc2ccccc21` [Nortriptyline hydrochloride] registered a growth of 0.185 ± 0.025.

As to `COc1cc2nc(N3CCN(C(=O)C4CCCO4)CC3)nc(N)c2cc1OC` (stereo not given) [Terazosin hydrochloride], the growth came out at 0.222 ± 0.02.

In turn, `CN(C)CCOC(C)(c1ccccc1)c1ccccn1` (stereo not given) [Doxylamine succinate] showed a growth of 0.179 ± 0.019.

`O=c1[nH]c(=O)n([C@H]2C[C@H](O)[C@@H](CO)O2)cc1F` [Floxuridine] yielded a growth of 0.129 ± 0.0019.

With `CCC[C@H](N[C@@H](C)C(=O)N1[C@H](C(=O)O)C[C@@H]2CCCC[C@@H]21)C(=O)OCC` [Perindopril], the growth came to 0.198 ± 0.01.

In the case of `COc1ccc(C(=O)NCc2ccc(OCCN(C)C)cc2)cc1OC` [Itopride], the growth was 0.228 ± 0.028.

`CN(C)CCCN1c2ccccc2Sc2ccc(Cl)cc21` [Chlorpromazine hydrochloride] yielded a growth of 0.13 ± 0.012.

`CC(C)(C)C(=O)OCOC(=O)[C@@H]1N2C(=O)[C@@H](NC(=O)[C@H](N)c3ccccc3)[C@H]2SC1(C)C` [Pivampicillin] yielded a growth of 0.216 ± 0.058.

Turning to `CCCN[C@H]1CCc2nc(N)sc2C1` [Pramipexole dihydrochloride], the growth was found to be 0.174 ± 0.013.

On to `Cn1nnc2c(C(N)=O)ncn2c1=O` [Temozolomide], for which the growth worked out at 0.194 ± 0.02.

In turn, `Clc1ccc(Nc2nnc(Cc3ccncc3)c3ccccc23)cc1` [Vatalanib] came in with a growth of 0.203 ± 0.081.

`CN(C/C=C/c1ccccc1)Cc1cccc2ccccc12` [Naftifine hydrochloride] had a growth of 0.125 ± 0.008.

`CO[C@H]1/C=C/O[C@@]2(C)Oc3c(C)c(O)c4c(O)c(c(/C=N/N5CCN(C6CCCC6)CC5)c(O)c4c3C2=O)NC(=O)/C(C)=C\C=C\[C@H](C)[C@H](O)[C@@H](C)[C@@H](O)[C@@H](C)[C@H](OC(C)=O)[C@@H]1C` [Rifapentine]: the growth worked out at 0.102 ± 0.087.

For `CC(=O)[C@H]1CC[C@H]2[C@@H]3CC=C4C[C@@H](O)CC[C@]4(C)[C@H]3CC[C@]12C` [Pregnenolone], the growth is 0.191 ± 0.0035.

With `OCCN(CCO)c1nc(N2CCCCC2)c2nc(N(CCO)CCO)nc(N3CCCCC3)c2n1` [Dipyridamole], the growth came to 0.195 ± 0.035.

Take `Nc1ccc(S(=O)(=O)Nc2nccs2)cc1` [Sulfathiazole]: the growth was determined as 0.197 ± 0.012.

The molecule `N=C(N=C(N)N)N1CCOCC1` [Moroxidine hydrochloride] registered a growth of 0.203 ± 0.0065.

Molecule `CC(C(=O)O)c1ccc(-c2ccccc2)c(F)c1` (stereo not given) [Flurbiprofen] displayed a growth of 0.208 ± 0.0072.

The experiment is the same for the next values; noted with them: arabinose induction (level): Low; compound 0.1 mM; raw OD600 reference: median of DMSO wells 0.227, cell-free background 0.041.
In the case of `NCCCCCC(=O)O` [Aminocaproic acid], the growth came to 0.28 ± 0.025.

Molecule `CC(C(=O)O)c1ccc2c(c1)[nH]c1ccc(Cl)cc12` (stereo not given) [Carprofen] displayed a growth of 0.215 ± 0.011.

For `CNCCC=C1c2ccccc2CCc2ccccc21` [Nortriptyline hydrochloride], the growth came out at 0.195 ± 0.04.

Molecule `COc1cc2nc(N3CCN(C(=O)C4CCCO4)CC3)nc(N)c2cc1OC` (stereo not given) [Terazosin hydrochloride] gave a growth of 0.219 ± 0.012.

In turn, `CN(C)CCOC(C)(c1ccccc1)c1ccccn1` (stereo not given) [Doxylamine succinate] had a growth of 0.206 ± 0.011.

In turn, `O=c1[nH]c(=O)n([C@H]2C[C@H](O)[C@@H](CO)O2)cc1F` [Floxuridine] gave a growth of 0.165 ± 0.0032.

Take `CCC[C@H](N[C@@H](C)C(=O)N1[C@H](C(=O)O)C[C@@H]2CCCC[C@@H]21)C(=O)OCC` [Perindopril]: the growth was 0.239 ± 0.041.

Molecule `COc1ccc(C(=O)NCc2ccc(OCCN(C)C)cc2)cc1OC` [Itopride] had a growth of 0.268 ± 0.025.

In the case of `CN(C)CCCN1c2ccccc2Sc2ccc(Cl)cc21` [Chlorpromazine hydrochloride], the growth turned out to be 0.25 ± 0.08.

The molecule `CC(C)(C)C(=O)OCOC(=O)[C@@H]1N2C(=O)[C@@H](NC(=O)[C@H](N)c3ccccc3)[C@H]2SC1(C)C` [Pivampicillin] yielded a growth of 0.24 ± 0.024.

`CCCN[C@H]1CCc2nc(N)sc2C1` [Pramipexole dihydrochloride] returned a growth of 0.209 ± 0.013.

For `Cn1nnc2c(C(N)=O)ncn2c1=O` [Temozolomide], the growth stood at 0.211 ± 0.0067.

Take `Clc1ccc(Nc2nnc(Cc3ccncc3)c3ccccc23)cc1` [Vatalanib]: the growth came out at 0.15 ± 0.015.

`CN(C/C=C/c1ccccc1)Cc1cccc2ccccc12` [Naftifine hydrochloride] returned a growth of 0.133 ± 0.0053.

For `CO[C@H]1/C=C/O[C@@]2(C)Oc3c(C)c(O)c4c(O)c(c(/C=N/N5CCN(C6CCCC6)CC5)c(O)c4c3C2=O)NC(=O)/C(C)=C\C=C\[C@H](C)[C@H](O)[C@@H](C)[C@@H](O)[C@@H](C)[C@H](OC(C)=O)[C@@H]1C` [Rifapentine], the growth came out at 0.0512 ± 0.00082.

In turn, `CC(=O)[C@H]1CC[C@H]2[C@@H]3CC=C4C[C@@H](O)CC[C@]4(C)[C@H]3CC[C@]12C` [Pregnenolone] yielded a growth of 0.184 ± 0.009.

Regarding `OCCN(CCO)c1nc(N2CCCCC2)c2nc(N(CCO)CCO)nc(N3CCCCC3)c2n1` [Dipyridamole], the growth is 0.205 ± 0.033.

Molecule `Nc1ccc(S(=O)(=O)Nc2nccs2)cc1` [Sulfathiazole] gave a growth of 0.199 ± 0.025.

Turning to `N=C(N=C(N)N)N1CCOCC1` [Moroxidine hydrochloride], the growth was determined as 0.245 ± 0.053.

`CC(C(=O)O)c1ccc(-c2ccccc2)c(F)c1` (stereo not given) [Flurbiprofen]: the growth is 0.188 ± 0.023.
